{"source": "PubChem BioAssay (NCATS)", "note": "Records with an inconclusive call do not appear. Where a call stands in place of a potency, no number is given. The source made the active and inactive calls. Calls follow the shape of the dose curve; as a rule, active = well fitted inhibition curve with a large enough effect; inconclusive = small, poorly fitted or top-dose-only effect, or effect the other way; inactive = flat fitted curve, though single readings scatter."}
{"biological_target": "ATPase family AAA domain-containing protein 5 (Homo sapiens) (UniProt Q96QE3)", "sequence (Q96QE3 whole entry, looked up, the tested form may be a part)": "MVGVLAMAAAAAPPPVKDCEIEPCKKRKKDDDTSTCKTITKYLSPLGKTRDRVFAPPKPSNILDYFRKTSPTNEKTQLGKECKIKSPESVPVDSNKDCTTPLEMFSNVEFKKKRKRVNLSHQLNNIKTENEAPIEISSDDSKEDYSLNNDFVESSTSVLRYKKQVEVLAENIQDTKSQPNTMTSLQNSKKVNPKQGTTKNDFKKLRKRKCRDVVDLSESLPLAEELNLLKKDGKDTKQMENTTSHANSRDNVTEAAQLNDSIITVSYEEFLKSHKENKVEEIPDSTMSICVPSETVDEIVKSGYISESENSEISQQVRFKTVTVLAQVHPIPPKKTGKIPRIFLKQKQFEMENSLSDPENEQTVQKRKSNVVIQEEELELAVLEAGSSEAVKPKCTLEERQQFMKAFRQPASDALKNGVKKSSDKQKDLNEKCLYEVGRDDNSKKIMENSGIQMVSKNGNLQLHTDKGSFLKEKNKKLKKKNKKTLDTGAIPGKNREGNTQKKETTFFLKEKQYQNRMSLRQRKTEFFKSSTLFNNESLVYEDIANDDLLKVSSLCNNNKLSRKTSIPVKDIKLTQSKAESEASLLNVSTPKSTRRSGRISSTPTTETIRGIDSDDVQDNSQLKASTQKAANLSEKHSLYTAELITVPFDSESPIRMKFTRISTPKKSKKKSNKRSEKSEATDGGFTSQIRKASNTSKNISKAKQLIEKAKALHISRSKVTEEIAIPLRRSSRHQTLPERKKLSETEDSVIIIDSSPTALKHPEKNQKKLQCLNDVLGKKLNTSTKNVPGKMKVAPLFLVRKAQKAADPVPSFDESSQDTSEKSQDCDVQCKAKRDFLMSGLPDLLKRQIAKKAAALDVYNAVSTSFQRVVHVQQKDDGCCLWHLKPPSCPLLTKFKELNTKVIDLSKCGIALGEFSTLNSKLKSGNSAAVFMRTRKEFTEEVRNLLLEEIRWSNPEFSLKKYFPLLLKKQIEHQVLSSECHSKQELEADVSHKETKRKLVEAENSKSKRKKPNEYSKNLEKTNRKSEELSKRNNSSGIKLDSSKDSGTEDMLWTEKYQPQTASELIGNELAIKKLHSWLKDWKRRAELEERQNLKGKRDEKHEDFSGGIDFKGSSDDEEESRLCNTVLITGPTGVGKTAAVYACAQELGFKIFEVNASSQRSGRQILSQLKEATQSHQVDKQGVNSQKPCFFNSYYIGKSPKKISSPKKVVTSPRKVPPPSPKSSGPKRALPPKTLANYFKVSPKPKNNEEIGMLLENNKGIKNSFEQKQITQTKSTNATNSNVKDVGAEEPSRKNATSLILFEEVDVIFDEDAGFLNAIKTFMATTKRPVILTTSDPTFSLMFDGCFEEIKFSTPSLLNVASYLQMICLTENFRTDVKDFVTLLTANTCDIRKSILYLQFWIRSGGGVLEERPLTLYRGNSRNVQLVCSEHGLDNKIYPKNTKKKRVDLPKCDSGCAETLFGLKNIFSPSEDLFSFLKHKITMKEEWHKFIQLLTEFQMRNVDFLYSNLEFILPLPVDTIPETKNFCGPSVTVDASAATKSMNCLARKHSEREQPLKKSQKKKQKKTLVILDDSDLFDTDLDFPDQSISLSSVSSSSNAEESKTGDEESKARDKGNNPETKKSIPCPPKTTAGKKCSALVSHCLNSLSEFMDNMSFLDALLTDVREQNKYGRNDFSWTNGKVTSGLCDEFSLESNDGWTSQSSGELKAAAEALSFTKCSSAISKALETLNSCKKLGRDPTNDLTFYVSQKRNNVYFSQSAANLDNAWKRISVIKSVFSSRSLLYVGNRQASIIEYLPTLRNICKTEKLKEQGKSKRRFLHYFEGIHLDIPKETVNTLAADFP", "experiment": "Validation screen for small molecules that inhibit ELG1-dependent DNA repair in human embryonic kidney (HEK293T) cells expressing luciferase-tagged ELG1 (AID 493107); also: nearly all actives have a fitted effect of over 70% in size; also: potency is read from the fitted curve at half-maximal effect", "details": "HEK293T ELG1-luciferase level, luminescence, 5-fluorouridine co-treatment, 16 h; series mostly up to 46.1 µM", "description": "NIH Molecular Libraries Probe Production Network [MLPCN]\nNIH Chemical Genomics Center [NCGC]\nAssay Provider: Kyungjae Myung, NHGRI, NIH\nKeywords: MLPCN, qHTS, NCGC, genotoxicity, cancer\nCancer cells divide rapidly compared to normal cells in the body. During cell division, cancer cells need to duplicate their genome by DNA replication. The failure of genome duplication leads to cancer cells' death. Therefore, inhibitors of DNA replication could specifically kill cancer cells. Based on this concept, many chemotherapeutic agents were developed and have been used to treat cancer patients. However, there are a limited number of agents available in the clinical setting, and some of those that do exist have low efficacy and severe side effects. Therefore, if we can find the compounds that effectively block DNA replication either by directly damaging DNA or by inhibiting other cellular mechanisms, the options for cancer treatment will be broadened. With this in mind, we developed a quantitative high-throughput ELG1-luciferase reporter gene assay. Small molecules that specifically block ELG1 function in response to DNA damage can be identified by monitoring the suppression of luciferase activity. Since ELG1 defines a pathway for repairing DNA damage, agents blocking ELG1 function can be used to sensitize cancer cells to chemotherapeutic agents whose mechanism of action involves the induction of DNA damage.\nFor genotoxicity screening, 2,000 cells in 4 uL/well were dispensed into white, solid-bottom 1536-well plates using a solenoid-based dispenser. Following transfer of 1 uL 5-Fluorouridine and 23 nL compound or DMSO vehicle by a pin tool, the plates were incubated 16 hr at 37 °C and 5% CO2. 5 ul ONE-Glo (Promega) was then added to each plate and following a 30 min incubation at room temperature, luciferase activity was quantified on a ViewLux CCD-based plate reader."}
{"compound": "CCN1CCCC1CNC(=O)c1cc(S(=O)(=O)CC)c(N)cc1OC", "note": "(stereo not given)", "Potency": "inactive"}
{"compound": "COc1cc2nc(N3CCN(C(=O)C4COc5ccccc5O4)CC3)nc(N)c2cc1OC", "note": "(stereo not given)", "Potency": "23.1 µM (active)"}
{"compound": "Cc1cc(C(C)(C)C)c(O)c(C)c1CC1=NCCN1", "Potency": "inactive"}
{"compound": "CN(C)C(=O)C(CCN1CCC(O)(c2ccc(Cl)cc2)CC1)(c1ccccc1)c1ccccc1", "Potency": "inactive"}
{"compound": "NC12CC3CC(CC(C3)C1)C2", "Potency": "inactive"}
{"compound": "Nc1nnc(-c2cccc(Cl)c2Cl)c(N)n1", "Potency": "inactive"}
{"compound": "C[C@](N)(Cc1ccc(O)c(O)c1)C(=O)O", "Potency": "inactive"}
{"compound": "CN(Cc1cnc2nc(N)nc(N)c2n1)c1ccc(C(=O)N[C@@H](CCC(=O)O)C(=O)O)cc1", "Potency": "inactive"}
{"compound": "O=C1Cc2cc(CCN3CCN(c4nsc5ccccc45)CC3)c(Cl)cc2N1", "Potency": "9.2 µM (active)"}
{"compound": "CN(C)c1nc(N(C)C)nc(N(C)C)n1", "Potency": "inactive"}
{"compound": "Clc1ccccc1C(c1ccccc1)(c1ccccc1)n1ccnc1", "Potency": "inactive"}
{"compound": "Cc1cc(C(C)(C)C)cc(C)c1CC1=NCCN1", "Potency": "inactive"}
{"compound": "Nc1nc2c(ncn2COC(CO)CO)c(=O)[nH]1", "Potency": "inactive"}
{"compound": "NCCc1cnc[nH]1", "Potency": "inactive"}
{"compound": "CC(C(=O)O)c1cccc(C(=O)c2ccccc2)c1", "note": "(stereo not given)", "Potency": "inactive"}
{"compound": "NC(CO)C(=O)NNCc1ccc(O)c(O)c1O", "note": "(stereo not given)", "Potency": "inactive"}
{"compound": "CCOC(=O)C(C)(C)Oc1ccc(Cl)cc1", "Potency": "inactive"}
{"compound": "OCCN1CCN(CCCN2c3ccccc3Sc3ccc(C(F)(F)F)cc32)CC1", "Potency": "inactive"}
{"compound": "Cn1c(=O)c2c(ncn2C)n(C)c1=O", "Potency": "inactive"}
{"compound": "CN1C(C(=O)Nc2ccccn2)=C(O)c2ccccc2S1(=O)=O", "Potency": "inactive"}
{"compound": "CC(COc1ccccc1)N(CCCl)Cc1ccccc1", "note": "(stereo not given)", "Potency": "inactive"}
{"compound": "Cc1cn([C@H]2C[C@H](N=[N+]=[N-])[C@@H](CO)O2)c(=O)[nH]c1=O", "Potency": "inactive"}
{"compound": "CC[N+](CC)(CC)CCOc1cccc(OCC[N+](CC)(CC)CC)c1OCC[N+](CC)(CC)CC", "Potency": "inactive"}
{"compound": "CN(C)CCC=C1c2ccccc2C=Cc2ccccc21", "Potency": "inactive"}
{"compound": "CCOC(=O)c1ncn2c1CN(C)C(=O)c1cc(F)ccc1-2", "Potency": "inactive"}
{"compound": "CC(C)C(=O)Nc1ccc([N+](=O)[O-])c(C(F)(F)F)c1", "Potency": "inactive"}
{"compound": "CCC1(C)CC(=O)NC1=O", "note": "(stereo not given)", "Potency": "inactive"}
{"compound": "CN(C)CCOC(c1ccccc1)c1ccccc1", "Potency": "inactive"}
{"compound": "OCCN(CCO)c1nc(N2CCCCC2)c2nc(N(CCO)CCO)nc(N3CCCCC3)c2n1", "Potency": "0.231 µM (active)"}
{"compound": "O=C(c1ccc(F)cc1)C1CCN(CCn2c(=O)[nH]c3ccccc3c2=O)CC1", "Potency": "inactive"}
{"compound": "CS(=O)(=O)Nc1ccc([N+](=O)[O-])cc1Oc1ccccc1", "Potency": "inactive"}
{"compound": "Cc1cn([C@H]2C=C[C@@H](CO)O2)c(=O)[nH]c1=O", "Potency": "inactive"}
{"compound": "CC(CCc1ccc(O)cc1)NCCc1ccc(O)c(O)c1", "note": "(stereo not given)", "Potency": "inactive"}
{"compound": "Nc1ccn([C@H]2CC[C@@H](CO)O2)c(=O)n1", "Potency": "inactive"}
{"compound": "CCOC(=O)Nc1ccc(NCc2ccc(F)cc2)nc1N", "Potency": "inactive"}
{"compound": "COc1ccc2c(c1)c(CC(=O)O)c(C)n2C(=O)c1ccc(Cl)cc1", "Potency": "inactive"}
{"compound": "COC(=O)Nc1nc2ccc(C(=O)c3cccs3)cc2[nH]1", "Potency": "inactive"}
{"compound": "CN1C2CCC1CC(OC(=O)C(CO)c1ccccc1)C2", "note": "(stereo not given)", "Potency": "inactive"}
{"compound": "CC(C)NCC(O)c1ccc(O)c(O)c1", "note": "(stereo not given)", "Potency": "inactive"}
{"compound": "NCCS(=O)(=O)O", "Potency": "inactive"}
